# According to publication PMC7862700, “An all-to-all approach to the identification of sequence-specific readers for epigenetic DNA modifications on cytosine”:
# Legend:
# Experiment in all cases: DAPPL (digital affinity profiling via proximity ligation, sequencing); 10 mM Tris-HCl pH 7.5, 50 mM NaCl, 1 mM DTT, 4% glycerol, room temperature, 30 min; GST-TFs on glutathione beads, 16-mer random dsDNA library, 0.1% formaldehyde crosslink after washing; high values mean tight binding
# FLI1 = target: T1, FLI1 (Homo sapiens, UniProt Q01543 1-452); conditions: protein: recombinant; tags: N-terminal GST; dsDNA, one strand shown
# T1 sequence: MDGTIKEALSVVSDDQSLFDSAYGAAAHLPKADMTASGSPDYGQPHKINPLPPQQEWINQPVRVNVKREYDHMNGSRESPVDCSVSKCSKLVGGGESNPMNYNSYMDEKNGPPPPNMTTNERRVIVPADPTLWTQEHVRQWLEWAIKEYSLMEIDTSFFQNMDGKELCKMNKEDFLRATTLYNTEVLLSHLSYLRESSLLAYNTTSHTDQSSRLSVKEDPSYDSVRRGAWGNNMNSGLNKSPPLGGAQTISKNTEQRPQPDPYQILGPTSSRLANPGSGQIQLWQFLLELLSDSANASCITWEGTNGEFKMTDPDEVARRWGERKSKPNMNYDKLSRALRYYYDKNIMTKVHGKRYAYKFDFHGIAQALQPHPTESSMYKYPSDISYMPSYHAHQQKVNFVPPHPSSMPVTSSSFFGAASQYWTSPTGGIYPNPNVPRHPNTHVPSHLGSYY
# Procedure, shortened: (§1)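 GST fusions of human transcription factors were expressed in yeast and captured with glutathione beads. Once given DNA barcodes and pooled alongside a tag-only sample, they were incubated for 30 min at room temperature with 200 nmole of a random double-stranded 16-mer DNA library in Tris/NaCl/DTT/glycerol buffer, then washed, crosslinked (0.1% formaldehyde), proximity-ligated, PCR-amplified and sequenced on an Illumina NextSeq500. The binding signal of each hexamer is its read frequency for a factor divided by its frequency for the tag-only sample.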
# ELK1 = target: T2, ELK1 (Homo sapiens, UniProt P19419 1-428); conditions: protein: recombinant; tags: N-terminal GST; dsDNA, one strand shown
# T2 sequence: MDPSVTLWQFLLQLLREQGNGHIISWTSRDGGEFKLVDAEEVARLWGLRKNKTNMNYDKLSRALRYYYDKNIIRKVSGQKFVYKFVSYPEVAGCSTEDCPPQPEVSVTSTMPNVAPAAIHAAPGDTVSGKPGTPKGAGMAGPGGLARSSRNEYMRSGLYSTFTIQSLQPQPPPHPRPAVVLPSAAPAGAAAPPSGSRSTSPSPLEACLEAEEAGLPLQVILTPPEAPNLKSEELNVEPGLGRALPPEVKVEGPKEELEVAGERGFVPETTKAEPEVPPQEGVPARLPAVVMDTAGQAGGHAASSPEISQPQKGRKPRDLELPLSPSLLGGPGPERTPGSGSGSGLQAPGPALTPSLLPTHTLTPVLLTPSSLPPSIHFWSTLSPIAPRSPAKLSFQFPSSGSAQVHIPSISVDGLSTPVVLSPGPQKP
# Procedure, shortened: as §1
# GABPA = target: T3, GABPA (Homo sapiens, UniProt Q06546 1-454); conditions: protein: recombinant; tags: N-terminal GST; dsDNA, one strand shown
# T3 sequence: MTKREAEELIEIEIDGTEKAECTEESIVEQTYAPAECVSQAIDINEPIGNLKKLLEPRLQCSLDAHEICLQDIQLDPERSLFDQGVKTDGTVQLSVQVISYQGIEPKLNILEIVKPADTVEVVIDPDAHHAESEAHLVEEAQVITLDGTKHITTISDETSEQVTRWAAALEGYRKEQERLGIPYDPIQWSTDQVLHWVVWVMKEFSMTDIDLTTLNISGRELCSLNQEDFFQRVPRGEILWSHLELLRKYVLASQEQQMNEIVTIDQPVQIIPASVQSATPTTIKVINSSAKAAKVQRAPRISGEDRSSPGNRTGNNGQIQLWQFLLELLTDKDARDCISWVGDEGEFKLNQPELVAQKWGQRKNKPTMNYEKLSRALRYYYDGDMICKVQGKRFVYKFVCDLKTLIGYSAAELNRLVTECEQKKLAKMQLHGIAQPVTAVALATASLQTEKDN
# Procedure, shortened: as §1
# ERG = target: T4, ERG (Homo sapiens, UniProt P11308 1-479); conditions: protein: recombinant; tags: N-terminal GST; dsDNA, one strand shown
# T4 sequence: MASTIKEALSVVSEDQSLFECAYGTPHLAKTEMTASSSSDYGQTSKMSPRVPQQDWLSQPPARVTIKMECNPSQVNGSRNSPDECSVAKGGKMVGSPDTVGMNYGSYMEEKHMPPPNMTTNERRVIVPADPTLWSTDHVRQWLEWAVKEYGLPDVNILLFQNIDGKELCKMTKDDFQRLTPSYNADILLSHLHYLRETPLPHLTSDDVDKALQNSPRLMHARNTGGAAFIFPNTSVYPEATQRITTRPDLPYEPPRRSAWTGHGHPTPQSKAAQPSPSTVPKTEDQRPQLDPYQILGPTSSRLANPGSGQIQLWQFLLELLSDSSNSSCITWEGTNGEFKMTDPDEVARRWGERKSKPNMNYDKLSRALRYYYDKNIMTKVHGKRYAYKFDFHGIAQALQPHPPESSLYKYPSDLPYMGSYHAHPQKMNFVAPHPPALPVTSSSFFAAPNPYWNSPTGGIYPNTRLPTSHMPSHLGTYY
# Procedure, shortened: as §1
# ELF1 = ELF1 (Homo sapiens, UniProt P32519 1-619); conditions: protein: recombinant; tags: N-terminal GST; dsDNA, one strand shown
# Procedure, shortened: as §1
# EHF = target: T5, EHF (Homo sapiens, UniProt Q9NZC4 1-300); conditions: protein: recombinant; tags: N-terminal GST; dsDNA, one strand shown
# T5 sequence: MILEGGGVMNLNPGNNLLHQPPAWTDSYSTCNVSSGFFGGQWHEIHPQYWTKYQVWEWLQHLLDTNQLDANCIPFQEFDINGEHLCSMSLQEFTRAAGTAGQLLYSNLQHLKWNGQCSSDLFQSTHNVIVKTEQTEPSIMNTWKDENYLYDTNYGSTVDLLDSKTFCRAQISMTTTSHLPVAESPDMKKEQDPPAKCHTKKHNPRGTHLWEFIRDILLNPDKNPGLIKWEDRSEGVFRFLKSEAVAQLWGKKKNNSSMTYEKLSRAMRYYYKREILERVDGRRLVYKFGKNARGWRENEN
# Procedure, shortened: as §1
# SPI1 = SPI1 (Homo sapiens, UniProt P17947 1-270); conditions: protein: recombinant; tags: N-terminal GST; dsDNA, one strand shown
# Procedure, shortened: as §1
# SPIB = SPIB (Homo sapiens, UniProt Q01892 1-262); conditions: protein: recombinant; tags: N-terminal GST; dsDNA, one strand shown
# Procedure, shortened: as §1
# ELK3 = target: T6, ELK3 (Homo sapiens, UniProt P41970 1-407); conditions: protein: recombinant; tags: N-terminal GST; dsDNA, one strand shown
# T6 sequence: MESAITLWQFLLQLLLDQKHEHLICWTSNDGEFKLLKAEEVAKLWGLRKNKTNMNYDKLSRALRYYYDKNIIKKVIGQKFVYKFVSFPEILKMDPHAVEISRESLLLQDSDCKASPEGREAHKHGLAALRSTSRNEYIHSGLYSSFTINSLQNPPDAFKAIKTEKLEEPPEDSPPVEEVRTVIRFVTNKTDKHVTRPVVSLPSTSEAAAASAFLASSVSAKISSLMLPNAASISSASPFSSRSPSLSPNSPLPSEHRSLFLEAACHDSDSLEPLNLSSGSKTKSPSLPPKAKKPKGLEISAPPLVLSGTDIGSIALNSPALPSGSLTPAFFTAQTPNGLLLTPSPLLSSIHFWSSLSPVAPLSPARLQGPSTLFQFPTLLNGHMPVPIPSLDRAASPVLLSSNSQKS
# Procedure, shortened: as §1
# FEV = target: T7, FEV (Homo sapiens, UniProt Q99581 1-238); conditions: protein: recombinant; tags: N-terminal GST; dsDNA, one strand shown
# T7 sequence: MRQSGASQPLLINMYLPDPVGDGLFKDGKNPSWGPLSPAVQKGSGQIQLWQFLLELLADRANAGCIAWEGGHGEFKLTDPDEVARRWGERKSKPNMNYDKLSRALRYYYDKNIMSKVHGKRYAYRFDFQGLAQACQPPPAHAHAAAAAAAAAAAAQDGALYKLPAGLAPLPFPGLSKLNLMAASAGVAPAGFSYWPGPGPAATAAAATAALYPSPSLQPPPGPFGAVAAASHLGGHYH
# Procedure, shortened: as §1
# ETV5 = ETV5 (Homo sapiens, UniProt P41161 1-510); conditions: protein: recombinant; tags: N-terminal GST; dsDNA, one strand shown
# Procedure, shortened: as §1
# HSF1 = HSF1 (Homo sapiens, UniProt Q00613 1-529); conditions: protein: recombinant; tags: N-terminal GST; chain copies: 3; dsDNA, one strand shown
# Procedure, shortened: as §1
# SPIC = target: T8, SPIC (Homo sapiens, UniProt Q8N5J4 1-248); conditions: protein: recombinant; tags: N-terminal GST; dsDNA, one strand shown
# T8 sequence: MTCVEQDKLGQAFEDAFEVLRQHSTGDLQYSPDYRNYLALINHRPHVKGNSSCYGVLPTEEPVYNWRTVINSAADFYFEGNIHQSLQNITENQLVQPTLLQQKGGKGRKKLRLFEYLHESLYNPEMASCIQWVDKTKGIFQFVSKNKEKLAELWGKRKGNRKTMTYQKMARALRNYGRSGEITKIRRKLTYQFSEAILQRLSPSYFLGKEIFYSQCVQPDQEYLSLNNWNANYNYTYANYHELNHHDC
# Procedure, shortened: as §1
# ELF4 = ELF4 (Homo sapiens, UniProt Q99607 1-663); conditions: protein: recombinant; tags: N-terminal GST; dsDNA, one strand shown
# Procedure, shortened: as §1
# ELK4 = target: T9, ELK4 (Homo sapiens, UniProt P28324-2 1-405); conditions: protein: recombinant; tags: N-terminal GST; dsDNA, one strand shown
# T9 sequence: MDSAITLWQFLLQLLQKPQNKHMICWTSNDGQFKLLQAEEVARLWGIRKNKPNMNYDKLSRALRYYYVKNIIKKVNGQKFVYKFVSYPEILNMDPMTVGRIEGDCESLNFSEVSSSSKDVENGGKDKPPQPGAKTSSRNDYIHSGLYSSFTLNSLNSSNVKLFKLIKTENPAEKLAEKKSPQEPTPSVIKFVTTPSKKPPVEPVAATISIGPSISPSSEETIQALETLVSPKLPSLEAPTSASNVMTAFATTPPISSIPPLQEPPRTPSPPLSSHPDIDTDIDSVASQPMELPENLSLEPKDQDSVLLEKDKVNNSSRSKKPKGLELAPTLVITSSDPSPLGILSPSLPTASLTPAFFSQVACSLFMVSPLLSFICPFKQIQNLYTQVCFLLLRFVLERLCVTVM
# Procedure, shortened: as §1
# ETV2 = target: T10, ETV2 (Homo sapiens, UniProt O00321 1-342); conditions: protein: recombinant; tags: N-terminal GST; dsDNA, one strand shown
# T10 sequence: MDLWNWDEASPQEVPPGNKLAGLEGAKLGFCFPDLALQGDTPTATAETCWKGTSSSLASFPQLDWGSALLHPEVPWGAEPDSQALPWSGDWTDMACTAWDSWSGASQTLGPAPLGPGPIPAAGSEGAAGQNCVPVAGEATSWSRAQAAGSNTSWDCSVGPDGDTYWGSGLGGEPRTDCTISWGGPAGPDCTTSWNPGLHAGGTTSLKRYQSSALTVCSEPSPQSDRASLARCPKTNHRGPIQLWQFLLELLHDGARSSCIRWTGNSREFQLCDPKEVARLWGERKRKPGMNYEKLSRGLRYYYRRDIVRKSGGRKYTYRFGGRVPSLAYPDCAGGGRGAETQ
# Procedure, shortened: as §1
# ELF3 = target: T11, ELF3 (Homo sapiens, UniProt P78545 1-371); conditions: protein: recombinant; tags: N-terminal GST; dsDNA, one strand shown
# T11 sequence: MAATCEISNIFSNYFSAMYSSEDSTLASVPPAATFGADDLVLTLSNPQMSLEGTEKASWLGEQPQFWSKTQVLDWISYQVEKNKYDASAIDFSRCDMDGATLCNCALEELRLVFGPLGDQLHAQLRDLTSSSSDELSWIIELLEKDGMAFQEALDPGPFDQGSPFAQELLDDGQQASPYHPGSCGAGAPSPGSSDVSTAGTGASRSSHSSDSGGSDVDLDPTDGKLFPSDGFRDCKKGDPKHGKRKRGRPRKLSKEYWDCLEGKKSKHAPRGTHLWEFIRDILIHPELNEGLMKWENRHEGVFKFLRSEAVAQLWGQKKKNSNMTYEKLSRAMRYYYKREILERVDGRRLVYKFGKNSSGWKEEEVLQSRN
# Procedure, shortened: as §1
# CRX = CRX (Homo sapiens, UniProt O43186 1-299); conditions: protein: recombinant; tags: N-terminal GST; dsDNA, one strand shown
# Procedure, shortened: as §1
# ETV1 = ETV1 (Homo sapiens, UniProt P50549 1-477); conditions: protein: recombinant; tags: N-terminal GST; dsDNA, one strand shown
# Procedure, shortened: as §1
# Chain of ELF1 (P32519 whole entry): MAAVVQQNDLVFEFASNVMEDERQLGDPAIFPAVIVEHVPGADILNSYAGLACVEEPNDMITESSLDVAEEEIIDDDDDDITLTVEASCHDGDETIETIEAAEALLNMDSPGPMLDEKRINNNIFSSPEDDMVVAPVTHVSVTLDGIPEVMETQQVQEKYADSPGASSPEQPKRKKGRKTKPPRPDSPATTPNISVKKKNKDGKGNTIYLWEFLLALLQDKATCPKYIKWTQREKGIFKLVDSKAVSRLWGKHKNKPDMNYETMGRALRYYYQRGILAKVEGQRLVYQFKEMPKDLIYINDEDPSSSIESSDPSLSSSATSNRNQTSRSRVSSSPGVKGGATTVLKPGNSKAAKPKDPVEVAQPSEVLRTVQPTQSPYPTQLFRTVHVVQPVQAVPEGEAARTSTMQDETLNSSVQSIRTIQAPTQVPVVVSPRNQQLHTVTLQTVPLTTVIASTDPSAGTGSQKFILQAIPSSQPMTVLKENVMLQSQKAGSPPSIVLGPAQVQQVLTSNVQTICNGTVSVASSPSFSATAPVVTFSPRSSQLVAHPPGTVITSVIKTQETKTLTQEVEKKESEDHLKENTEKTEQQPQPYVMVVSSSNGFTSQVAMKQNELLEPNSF
# Chain of SPIB (Q01892 whole entry): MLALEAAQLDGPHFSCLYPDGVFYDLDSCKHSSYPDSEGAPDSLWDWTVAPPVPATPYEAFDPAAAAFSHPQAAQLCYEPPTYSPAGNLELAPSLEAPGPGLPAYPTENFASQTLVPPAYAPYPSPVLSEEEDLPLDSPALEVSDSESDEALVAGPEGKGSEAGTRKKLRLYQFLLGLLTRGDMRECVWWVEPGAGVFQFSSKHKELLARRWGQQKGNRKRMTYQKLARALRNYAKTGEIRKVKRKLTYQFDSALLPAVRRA
# Chain of ETV1 (P50549 whole entry): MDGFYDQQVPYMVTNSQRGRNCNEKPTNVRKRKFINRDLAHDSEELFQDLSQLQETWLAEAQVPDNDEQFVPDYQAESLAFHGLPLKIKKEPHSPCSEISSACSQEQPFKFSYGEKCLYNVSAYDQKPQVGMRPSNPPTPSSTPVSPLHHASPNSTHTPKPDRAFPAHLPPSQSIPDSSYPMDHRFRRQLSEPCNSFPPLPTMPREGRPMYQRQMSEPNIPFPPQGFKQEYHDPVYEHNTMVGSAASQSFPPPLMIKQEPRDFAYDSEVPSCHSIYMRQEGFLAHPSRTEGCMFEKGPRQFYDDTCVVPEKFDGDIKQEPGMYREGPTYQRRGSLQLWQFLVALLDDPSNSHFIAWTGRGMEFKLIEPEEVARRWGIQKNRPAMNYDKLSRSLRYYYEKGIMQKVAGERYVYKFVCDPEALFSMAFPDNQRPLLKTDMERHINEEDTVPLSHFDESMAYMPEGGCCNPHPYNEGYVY
# Chain of HSF1 (Q00613 whole entry): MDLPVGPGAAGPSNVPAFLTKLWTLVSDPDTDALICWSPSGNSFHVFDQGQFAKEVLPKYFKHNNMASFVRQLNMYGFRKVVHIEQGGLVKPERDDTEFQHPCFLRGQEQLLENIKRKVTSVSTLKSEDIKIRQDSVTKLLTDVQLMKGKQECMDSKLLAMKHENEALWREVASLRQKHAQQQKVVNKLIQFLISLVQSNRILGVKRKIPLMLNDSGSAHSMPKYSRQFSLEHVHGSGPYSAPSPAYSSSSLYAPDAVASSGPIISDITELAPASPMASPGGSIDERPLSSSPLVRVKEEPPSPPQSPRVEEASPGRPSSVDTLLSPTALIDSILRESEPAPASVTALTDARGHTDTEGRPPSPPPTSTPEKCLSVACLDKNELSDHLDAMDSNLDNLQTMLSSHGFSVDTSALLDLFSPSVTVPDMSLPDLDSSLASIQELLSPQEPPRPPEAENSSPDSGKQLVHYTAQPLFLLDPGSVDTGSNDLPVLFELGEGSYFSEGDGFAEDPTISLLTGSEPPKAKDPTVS
# Chain of CRX (O43186 whole entry): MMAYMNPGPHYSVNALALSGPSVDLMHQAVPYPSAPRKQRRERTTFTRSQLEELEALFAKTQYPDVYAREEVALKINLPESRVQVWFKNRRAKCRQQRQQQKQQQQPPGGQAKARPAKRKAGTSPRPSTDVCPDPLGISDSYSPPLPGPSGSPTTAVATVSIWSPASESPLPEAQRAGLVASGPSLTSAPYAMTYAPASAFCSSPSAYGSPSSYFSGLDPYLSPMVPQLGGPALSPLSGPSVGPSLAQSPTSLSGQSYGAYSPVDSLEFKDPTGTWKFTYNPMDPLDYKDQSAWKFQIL
# Chain of ELF4 (Q99607 whole entry): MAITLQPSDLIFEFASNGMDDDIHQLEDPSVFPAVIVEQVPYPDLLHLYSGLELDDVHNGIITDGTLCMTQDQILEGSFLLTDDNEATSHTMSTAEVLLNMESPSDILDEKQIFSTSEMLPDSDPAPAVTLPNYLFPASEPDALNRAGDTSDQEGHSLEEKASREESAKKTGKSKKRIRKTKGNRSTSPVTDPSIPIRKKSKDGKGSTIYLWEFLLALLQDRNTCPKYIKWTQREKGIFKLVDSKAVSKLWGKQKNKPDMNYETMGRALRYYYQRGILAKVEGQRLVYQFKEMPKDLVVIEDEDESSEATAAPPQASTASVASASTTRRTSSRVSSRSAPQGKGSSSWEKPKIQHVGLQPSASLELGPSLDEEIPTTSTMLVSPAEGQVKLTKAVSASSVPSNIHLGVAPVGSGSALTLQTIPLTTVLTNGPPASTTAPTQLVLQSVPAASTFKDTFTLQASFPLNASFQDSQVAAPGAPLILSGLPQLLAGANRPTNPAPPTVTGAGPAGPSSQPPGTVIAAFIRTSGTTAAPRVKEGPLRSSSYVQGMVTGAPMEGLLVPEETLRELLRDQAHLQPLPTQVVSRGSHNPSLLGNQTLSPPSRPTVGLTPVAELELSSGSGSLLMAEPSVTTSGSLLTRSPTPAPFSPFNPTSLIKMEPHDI
# Chain of ETV5 (P41161 whole entry): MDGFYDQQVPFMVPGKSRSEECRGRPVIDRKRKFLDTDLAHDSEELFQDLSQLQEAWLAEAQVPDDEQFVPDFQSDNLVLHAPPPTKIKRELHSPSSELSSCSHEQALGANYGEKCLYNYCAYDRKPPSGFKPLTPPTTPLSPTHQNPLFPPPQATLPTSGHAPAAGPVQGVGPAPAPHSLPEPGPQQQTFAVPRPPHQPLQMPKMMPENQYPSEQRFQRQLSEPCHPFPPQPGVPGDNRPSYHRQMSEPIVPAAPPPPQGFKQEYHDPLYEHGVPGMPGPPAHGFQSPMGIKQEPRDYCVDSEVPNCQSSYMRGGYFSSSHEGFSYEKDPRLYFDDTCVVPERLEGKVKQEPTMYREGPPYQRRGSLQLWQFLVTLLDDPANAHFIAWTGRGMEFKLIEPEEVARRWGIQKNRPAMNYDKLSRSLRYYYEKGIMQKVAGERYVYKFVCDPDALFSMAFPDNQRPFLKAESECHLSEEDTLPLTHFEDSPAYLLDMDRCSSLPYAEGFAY
sequence,measurement,setting,value
TCTCCA,binding signal,FLI1,"1.52 fold enrichment (6-mer frequency, TF over GST control)"
same,binding signal,ELK1,"1.46 fold enrichment (6-mer frequency, TF over GST control)"
same,binding signal,GABPA,"1.56 fold enrichment (6-mer frequency, TF over GST control)"
same,binding signal,ERG,"1.37 fold enrichment (6-mer frequency, TF over GST control)"
same,binding signal,ELF1,"1.43 fold enrichment (6-mer frequency, TF over GST control)"
same,binding signal,EHF,"1.55 fold enrichment (6-mer frequency, TF over GST control)"
same,binding signal,SPI1,"1.57 fold enrichment (6-mer frequency, TF over GST control)"
same,binding signal,SPIB,"1.44 fold enrichment (6-mer frequency, TF over GST control)"
same,binding signal,ELK3,"1.59 fold enrichment (6-mer frequency, TF over GST control)"
same,binding signal,FEV,"1.44 fold enrichment (6-mer frequency, TF over GST control)"
same,binding signal,ETV5,"1.39 fold enrichment (6-mer frequency, TF over GST control)"
same,binding signal,HSF1,"1.91 fold enrichment (6-mer frequency, TF over GST control)"
same,binding signal,SPIC,"1.36 fold enrichment (6-mer frequency, TF over GST control)"
same,binding signal,ELF4,"1.42 fold enrichment (6-mer frequency, TF over GST control)"
same,binding signal,ELK4,"1.69 fold enrichment (6-mer frequency, TF over GST control)"
same,binding signal,ETV2,"1.55 fold enrichment (6-mer frequency, TF over GST control)"
same,binding signal,ELF3,"1.29 fold enrichment (6-mer frequency, TF over GST control)"
same,binding signal,CRX,"1.52 fold enrichment (6-mer frequency, TF over GST control)"
same,binding signal,ETV1,"1.38 fold enrichment (6-mer frequency, TF over GST control)"
